Assay [1] can be described thus: resazurin metabolic signal in HepG2 cells – cell-based, resazurin fluorescence, 24 h, PK04 Diversity Set, profiling panel (AID 1172). Further: test concentration not given here. The conditions noted are these: HepG2 viability, higher = more signal. For orientation: The colour change of resazurin is a common sign of viable cells or microbes.
Assay [2] in a line: budding yeast growth changes without added modifier – OD600, strain BY4716, 24 h, basal condition, primary screen (AID 1173). As to conditions: S. cerevisiae BY4716 growth, OD600, 24 h; higher = more signal, called active from +8 up or from −8 down.
Assay [3] is described as follows: viability profiling in MM1S myeloma cells – cell-based, resazurin fluorescence, basal, 24 h, PK04 Diversity Set, profiling panel (AID 1174).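 Further: MM1S multiple myeloma cell line; test concentration not given here.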 The conditions noted are these: higher = more signal, called active from +8 up or from −8 down.
The target in assay [4] is Dihydroorotate dehydrogenase (quinone), mitochondrial (Plasmodium falciparum (isolate 3D7)) (UniProt Q08210). In words: inhibition of P. falciparum DHODH – biochemical, C-terminal His tag, absorbance 600 nm, primary screen (AID 1175).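 Further: recombinant parasite enzyme with a five histidine tag at its C terminus; test concentration not given here.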 As to conditions: PfDHODH enzyme, DCIP absorbance 600 nm; higher = more signal, called active from +8 up or from −8 down.
The nature of assay [5]: inhibition of PAO1 biofilm formation – strain PAO1, LB-PBS medium, absorbance 600 nm, primary screen (AID 1176). Further: test concentration not given here. As to conditions: P. aeruginosa PAO1 growth/biofilm, A600, 12 h; higher = more signal.
Assay [6] is described as follows: growth modulation of vineyard yeast isolate – strain RM11-1a, OD600, basal, 24 h, primary screen (AID 1177).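 Further: cultures grown under basal conditions with no added stressor; test concentration not given here.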 As to conditions: S. cerevisiae RM11-1a growth, OD600, 24 h; higher = more signal, called active from +8 up or from −8 down.
The nature of assay [7]: growth of efflux-deficient E. coli DRC39 – strain DRC39, OD650, 24 h, E. coli filamentation inducers, primary screen (AID 1178).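 Further: growth measured as culture turbidity by optical density at 650 nm; test concentration not given here.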 The conditions noted are these: E. coli DRC39 acrAB, higher = more signal, called active from +8 up or from −8 down.
Assay [8] is described as follows: growth of efflux-deficient E. coli DRC39 – strain DRC39, OD650, 48 h, E. coli filamentation inducers, primary screen (AID 1179).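 Further: screen aims at cell division blockers that make cells filament.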 The conditions noted are these: E. coli DRC39 delta-acrAB growth, higher = more signal, called active from +8 up or from −8 down.
Assay [9] can be described thus: viability profiling in RPMI8226 myeloma cells – cell-based, resazurin fluorescence, basal, 24 h, PK04 Diversity Set, profiling panel (AID 1180).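 Further: RPMI8826 multiple myeloma cell line at 5000 cells per well; test concentration not given here.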 The conditions noted are these: higher = more signal.
Assay [10] has as its target E3 ubiquitin-protein ligase XIAP (Homo sapiens) (UniProt P98170). Kind of assay: small molecules binding XIAP protein – biophysical, small-molecule microarray, fluorescence 635 nm, primary screen (AID 1181).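 Further: score merges 667 nm emission and signal to noise over triplicate slides.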 As to conditions: higher = more signal.

In PubChem BioAssay one finds z-score and composite z-score data, which are given here for twelve compounds.

Each structure is given as a SMILES string. Calls of active or inactive are those of the source. Unless noted, how the calls were made is not given here.

E3 ubiquitin-protein ligase XIAP (Homo sapiens), sequence (P98170 whole entry, looked up): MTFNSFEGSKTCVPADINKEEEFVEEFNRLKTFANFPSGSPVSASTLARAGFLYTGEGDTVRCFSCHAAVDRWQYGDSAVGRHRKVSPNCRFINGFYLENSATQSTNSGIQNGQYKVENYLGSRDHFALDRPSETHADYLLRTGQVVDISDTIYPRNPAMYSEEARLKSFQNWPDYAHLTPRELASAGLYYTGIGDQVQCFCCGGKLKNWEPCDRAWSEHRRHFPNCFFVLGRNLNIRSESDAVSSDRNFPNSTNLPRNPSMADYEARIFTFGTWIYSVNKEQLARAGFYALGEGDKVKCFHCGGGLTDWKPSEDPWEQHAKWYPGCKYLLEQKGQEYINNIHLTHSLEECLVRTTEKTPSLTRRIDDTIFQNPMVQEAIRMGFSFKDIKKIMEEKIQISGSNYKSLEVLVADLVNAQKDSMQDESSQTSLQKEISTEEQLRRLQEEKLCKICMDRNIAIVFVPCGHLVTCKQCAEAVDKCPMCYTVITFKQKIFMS
Dihydroorotate dehydrogenase (quinone), mitochondrial (Plasmodium falciparum (isolate 3D7)), sequence (Q08210 whole entry, looked up): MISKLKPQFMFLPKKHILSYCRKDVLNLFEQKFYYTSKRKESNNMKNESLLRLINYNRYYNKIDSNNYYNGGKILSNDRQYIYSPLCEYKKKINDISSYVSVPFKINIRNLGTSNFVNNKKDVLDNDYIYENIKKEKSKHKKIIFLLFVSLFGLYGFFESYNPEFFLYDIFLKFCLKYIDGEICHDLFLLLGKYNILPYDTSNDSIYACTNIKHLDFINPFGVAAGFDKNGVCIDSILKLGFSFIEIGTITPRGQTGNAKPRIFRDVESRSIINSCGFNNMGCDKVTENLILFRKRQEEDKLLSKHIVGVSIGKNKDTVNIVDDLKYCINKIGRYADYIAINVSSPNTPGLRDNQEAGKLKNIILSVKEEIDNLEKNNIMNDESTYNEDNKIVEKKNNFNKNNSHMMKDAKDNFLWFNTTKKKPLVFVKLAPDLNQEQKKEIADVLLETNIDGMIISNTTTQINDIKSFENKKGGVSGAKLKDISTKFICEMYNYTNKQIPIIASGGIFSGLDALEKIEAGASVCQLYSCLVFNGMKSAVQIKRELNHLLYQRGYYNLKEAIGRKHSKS

On to `C[C@@H]1C=CCC(=O)OC[C@H](C)C(=O)N2CCC[C@H]2C(=O)OC1`, for which the z-score in assay [1] was 0.613; in [2], 0.516 (inactive); in assay [3] it was -0.0084 (inactive); in assay [5] it was -0.549 (inactive); in assay [6], 0.21 (inactive); in assay [7] it was 0.686 (inactive). Moreover, the figures for the z-score in [8] and in [9] were 0.528 (inactive) and 0.575, respectively. Further, the results for the composite z-score in assay [4] and in [10] were -0.697 (inactive) and -0.0416, respectively.
On to `C=CC[C@@H]1C=C[C@H](ON=C(C)CCN2CCc3nc(CC)c(CC)cc3C2)[C@@H](CO)O1`, for which the z-score is -0.127 in assay [1]; -0.392 (inactive) in assay [2]; -0.439 (inactive) in [3]; -0.0417 (inactive) in assay [5]; 0.189 (inactive) in assay [6]; 0.0116 (inactive) in assay [7]. The values for the z-score in [8] and in assay [9] were 0.138 (inactive) and -0.639, respectively. For the same compound, the composite z-score in assay [4] is -1.29 (inactive); in assay [10], 0.0178.
As to `CCc1cc2c(nc1CC)CCN(CCC(C)=NOC[C@@H](O)[C@H]1O[C@@H]3OC(C)(C)O[C@@H]3[C@H]1O)C2`, the z-score in [1] is -0.595; in assay [2], 0.0824 (inactive); in [3], -0.244 (inactive); in assay [5] it was 0.535 (inactive); in [6], -0.752 (inactive); in assay [7], 0.548 (inactive). Moreover, the z-score is -0.953 (inactive) in assay [8] and -0.269 in assay [9]. Moreover, the composite z-score was -0.439 (inactive) in [4] and -0.365 in assay [10].
For `CC(C)C[C@@H]1NC(=O)[C@H]2C[C@@H](C(=O)NCCCCCCN(C)C)[C@@H](c3cccc(OCCO)c3)N2C1=O`, the z-score was -0.233 in assay [1]; -0.0693 (inactive) in assay [2]; -0.891 (inactive) in assay [3]; -0.0059 (inactive) in assay [5]; -0.159 (inactive) in assay [6]; 0.0442 (inactive) in [7]. For the same compound, the z-score in assay [8] is 0.0484 (inactive); in assay [9], -0.992. In addition, the composite z-score in [4] was 0.344 (inactive); in assay [10], 0.0753.
As for `CO[C@@H]1COC(=O)CC=C[C@@H](C)[C@@H]2C=C[C@@H](O)[C@@H](COC(=O)CC=C[C@H]1C)O2`, the z-score in [1] was 0.234; in assay [2], -1.29 (inactive); in [3], 0.604 (inactive); in assay [5], 0.683 (inactive); in assay [6], -2.03 (inactive); in assay [7], -0.0072 (inactive). Further, the z-score was -0.392 (inactive) in [8] and -0.501 in [9]. Moreover, the composite z-score in [4] was -1.34 (inactive); in assay [10] it was 0.0304.
As for `CO[C@@H]1COC(=O)CC=C[C@@H](C)[C@@H]2C=C[C@H](O)[C@@H](COC(=O)CCC[C@H]1C)O2`, the z-score in assay [1] is 0.696; in assay [2], -1.19 (inactive); in assay [3], 0.492 (inactive); in assay [5], -0.95 (inactive); in assay [6] it was -0.725 (inactive); in [7], 0.118 (inactive). The values for the z-score in assay [8] and in [9] were -0.195 (inactive) and 0.401, respectively. The composite z-score in [4] is -0.24 (inactive); in [10] it was -0.12.
`O=C1c2ccccc2[C@@]2(Cc3ccccc3N(C3CC3)C2=O)[C@H](c2ccc(CO)cc2)N1Cc1ccccc1C(F)(F)F`: the z-score in assay [1] was -0.506; in assay [2], 0.194 (inactive); in assay [3] it was 0.187 (inactive); in assay [5], 0.242 (inactive); in assay [6], -0.887 (inactive); in assay [7], -0.201 (inactive). The values for the z-score in assay [8] and in [9] were -0.136 (inactive) and -0.398, respectively. For the same compound, the composite z-score is -9.3 (active) in assay [4] and 0.0428 in assay [10].
For `Cc1ccc(F)cc1S(=O)(=O)N[C@@H]1CCN(Cc2ccc(CC(C)C)cc2)C1`, the z-score in assay [1] is -0.367; in assay [2] it was -17.2 (active); in assay [3] it was -0.653 (inactive); in assay [5] it was 0.294 (inactive); in [6], -14.5 (active); in assay [7] it was -20.3 (active). Moreover, the z-score in [8] is -17.4 (active); in assay [9] it was -1.89. Moreover, the composite z-score was -0.687 (inactive) in [4] and -0.106 in assay [10].
Regarding `CCOC(=O)NN=C1C[C@@H](O)[C@@H](O)[C@@H]2[C@@H]3C(=O)N(C[C@@H]4CCCO4)C(=O)[C@@H]3CC[C@@H]12`, the z-score in assay [1] is 0.208; in [2], 0.623 (inactive); in assay [3] it was -0.307 (inactive); in [5], -0.674 (inactive); in assay [6], 0.664 (inactive); in [7], 0.914 (inactive). In addition, the results for the z-score in assay [8] and in assay [9] were 1.4 (inactive) and 0.0557, respectively. Also, the composite z-score in assay [4] is -0.851 (inactive); in assay [10], 0.0432.
Turning to `CO[C@H]([C@@H](C)[C@H](OC)c1ccccc1)[C@H](C)[C@@H](OC)[C@H](C)C(C)=O`, the z-score is 0.0132 in assay [1]; -1.22 (inactive) in [2]; 0.367 (inactive) in assay [3]; -0.373 (inactive) in assay [5]; 0.135 (inactive) in assay [6]; -0.0566 (inactive) in [7]. Further, the z-score in assay [8] is -0.59 (inactive); in assay [9], -0.0764. Also, the results for the composite z-score in [4] and in assay [10] were 0.758 (inactive) and -0.21, respectively.
In the case of `COCCOC(=O)N1C(=O)[C@@]2(c3cc(C#CCNC(N)=O)ccc31)[C@H](c1ccccc1OCCO)N1[C@H](c3ccccc3)[C@H](c3ccccc3)OC(=O)[C@H]1[C@@H]2C(=O)N1CCN(c2ncccn2)CC1`, the z-score was -0.0783 in assay [1]; 0.353 (inactive) in assay [2]; -0.0546 (inactive) in [3]; 2.49 (inactive) in assay [5]; 0.733 (inactive) in assay [6]; 0.924 (inactive) in assay [7]. The results for the z-score in [8] and in assay [9] were 1.18 (inactive) and 0.241, respectively. The composite z-score is -1.48 (inactive) in assay [4] and -0.152 in assay [10].
Consider `O=C1[C@H]2[C@H]3[C@H](O)[C@H](O)CC(=NOCc4ccccc4)[C@@H]3CC[C@H]2C(=O)N1Cc1ccccc1`, for which the z-score was 1.38 in assay [1]; -0.148 (inactive) in assay [2]; 0.85 (inactive) in [3]; -0.377 (inactive) in assay [5]; -0.118 (inactive) in assay [6]; 0.16 (inactive) in [7]. Also, the results for the z-score in assay [8] and in assay [9] were 0.71 (inactive) and 1.17, respectively. For the same compound, the figures for the composite z-score in assay [4] and in assay [10] were -0.0807 (inactive) and 0.0512, respectively.
